Test results published in the supplement of paper PMC10981050.
Structures can show the parent of a compound that is named as a salt.

tested on: MOLM14; assay: cell viability relative to vehicle control; higher = less cytotoxic; settings: 10 µM; SRSF2 genotype: SRSF2 P95H/wt
Procedure, shortened: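 Screening covered the Selleck bioactive, kinase and epigenetic probe libraries, less identity-inconsistent compounds, on CRISPR-edited mutant clones and isogenic wild-type clones of four leukaemia lines. Cells, at 2000 per well in 50 µL medium, received a single 10 µM acoustically dispensed dose. After 48 h the supernatant was removed and CellTiter-Glo luminescence was read. Viability was analysed in Genedata Screener as percent of the on-plate vehicle control.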

SMILES | cell viability
O=c1cc(N2CCOCC2)oc2c(-c3ccccc3)cccc12 | 51.5%
C[C@@H]1C(=O)O[C@H](C)[C@H]1C[C@@H](O)[C@](C)(O)[C@H]1CC[C@@]2(O)C3=CC(=O)[C@@H]4C[C@@H](O)[C@@H](O)C[C@]4(C)[C@H]3CC[C@]12C [Cyasterone] | 114%
CSCC[C@H](NC(=O)[C@H](CC(C)C)NC(=O)[C@H](Cc1c[nH]c2ccccc12)NC(=O)[C@H](CCC(N)=O)NC(=O)[C@@H](NC(=O)[C@H](Cc1ccccc1)NC(=O)[C@H](CC(=O)O)NC(=O)[C@H](CCC(N)=O)NC(=O)[C@H](C)NC(=O)[C@H](CCCNC(=N)N)NC(=O)[C@H](CCCNC(=N)N)NC(=O)[C@H](CO)NC(=O)[C@H](CC(=O)O)NC(=O)[C@H](CC(C)C)NC(=O)[C@H](Cc1ccc(O)cc1)NC(=O)[C@H](CCCCN)NC(=O)[C@H](CO)NC(=O)[C@H](Cc1ccc(O)cc1)NC(=O)[C@H](CC(=O)O)NC(=O)[C@H](CO)NC(=O)[C@@H](NC(=O)[C@H](Cc1ccccc1)NC(=O)[C@@H](NC(=O)CNC(=O)[C@H](CCC(N)=O)NC(=O)[C@H](CO)NC(=O)[C@@H](N)Cc1cnc[nH]1)[C@@H](C)O)[C@@H](C)O)C(C)C)C(=O)N[C@@H](CC(N)=O)C(=O)N[C@H](C(=O)O)[C@@H](C)O [Glucagon HCl] | 102%
CCc1ccc(Cc2ccc3c(c2)[C@]2(OC3)O[C@H](CO)[C@@H](O)[C@H](O)[C@H]2O)cc1 [Tofogliflozin(CSG 452)] | 80.2%
CCCCC(C)(O)C/C=C/[C@H]1[C@H](O)CC(=O)[C@@H]1CCCCCCC(=O)OC (mixture of isomers) [Misoprostol] | 83.5%
O=C(Nc1ccc(Br)cc1)c1ccc(Br)c(S(=O)(=O)NCc2ccccc2)c1 | 96.9%
CC[C@H]1OC(=O)[C@H](C)[C@@H](O[C@H]2C[C@@](C)(OC)[C@@H](O)[C@H](C)O2)[C@H](C)[C@@H](O[C@@H]2O[C@H](C)C[C@H](N(C)C)[C@H]2O)[C@](C)(O)C[C@@H](C)/C(=N\OCOCCOC)[C@H](C)[C@@H](O)[C@]1(C)O [Roxithromycin (Roxl-150)] | 101%
C=C1CC[C@H](O)C/C1=C/C=C1\CCC[C@]2(C)[C@@H]([C@H](C)/C=C/[C@H](C)C(C)C)CC[C@@H]12 [Vitamin D2 (Ergocalciferol)] | 93.4%
O=C(c1ccc(C(=O)N2CCC(N3CCCC3)CC2)c(Nc2ccccc2)c1)N1CCC(N2CCCC2)CC1 | 89%
OCc1ccc(-c2ccc(-c3ccc(CO)s3)o2)s1 | 11.3%
CCNC(=O)c1noc(-c2cc(C(C)C)c(O)cc2O)c1-c1ccc(CN2CCOCC2)cc1 [Luminespib (AUY-922, NVP-AUY922)] | 1.2%
O=C(c1ccc(Cl)cc1)N(Cc1ccccc1)C1CCCCC1 | 78.1%
COc1ccc2c3c1O[C@H]1C[C@@H](O)C=C[C@@]31CCN(C)C2 [Galanthamine] | 97.9%
CN1CCN(c2ccc3nc(-c4c(N)c5c(F)cccc5[nH]c4=O)[nH]c3c2)CC1 [Dovitinib (TKI-258, CHIR-258)] | 2.27%
COc1cc2nc(N3CCN(C(=O)C4CCCO4)CC3)nc(N)c2cc1OC (stereo unspecified) [Terazosin HCl Dihydrate] | 99.1%
CC[C@H](Nc1ncnc2[nH]cnc12)c1oc2ccccc2c(=O)c1-c1cccc(F)c1 [Tenalisib (RP6530)] | 82.4%
O=C(c1ccccc1)C(O)O [Phenylglyoxal hydrate] | 67.8%
O=c1c(O)c(-c2ccc(O)c(O)c2)oc2cc(O)cc(O)c12 [Quercetin (Sophoretin)] | 98.3%
CO[C@H]1/C=C/O[C@@]2(C)Oc3c(C)c(O)c4c(O)c(c5c(nc6cc(C)ccn65)c4c3C2=O)NC(=O)/C(C)=C\C=C\[C@H](C)[C@H](O)[C@@H](C)[C@@H](O)[C@@H](C)[C@H](OC(C)=O)[C@@H]1C [Rifaximin (Xifaxan)] | 105%
CC[C@@]1(O)C(=O)OCc2c1cc1n(c2=O)Cc2cc3c(CN(C)C)c(O)ccc3nc2-1 [Topotecan] | 1.67%
C=C(C)[C@@H]1CC[C@]2(C(=O)O[C@@H]3O[C@H](CO[C@@H]4O[C@H](CO)[C@@H](O[C@@H]5O[C@@H](C)[C@H](O)[C@@H](O)[C@H]5O)[C@H](O)[C@H]4O)[C@@H](O)[C@H](O)[C@H]3O)CC[C@]3(C)[C@H](CC[C@@H]4[C@@]5(C)CC[C@H](O[C@@H]6OC[C@H](O)[C@H](O)[C@H]6O[C@@H]6O[C@@H](C)[C@H](O)[C@@H](O)[C@H]6O)[C@@](C)(CO)[C@@H]5CC[C@]43C)[C@@H]12 [Anemoside B4] | 96.9%
